# Assay results reported in the supplement of paper PMC10338343.
# ± gives the standard deviation. Whole data set: some 8,200 sequences, median “pre-steady-state target cleavage rate” near 0.024, cut for the highest 2% near 1.3. The sample holds the highest values, similar sequences and a random draw of the others, so the mix is not that of the screen.
# Test system: MIWI (PIWIL1) piRISC loaded with L1MC piRNA (30 nt)
# Assay: pre-steady-state target cleavage rate (min^-1); MIWI and MILI are mouse PIWI proteins and EfPiwi is from a freshwater sponge; tags in brackets are library labels; higher = faster piRNA-guided slicing of the target
# Conditions: guide: L1MC piRNA 5'p-UAACUAAAUACUAUGCAAGCUGUAGGUCCU
# Protocol: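 Cleave-'n-Seq: a library of target RNAs (target site embedded in constant flanks, ACAGCATTCCGCGTTAGTGATATCCG... 5' flank; DNA-blocked outside the site) at 0.1 nM was incubated with 1 nM active mouse MILI or MIWI piRISC (synthetic 5'-monophosphorylated piRNA guide) with or without 500 nM mouse GTSF1 at 33 °C for 1 min to 16 h. Uncleaved targets were sequenced and normalised to non-target controls, and the pooled three trials were fitted to a burst-and-steady-state model to give the pre-steady-state cleavage rate (min^-1; k3 is constrained to at most 1e-4). Sequence is the target site only; target names encode pairing extent (gX:gY) and contiguous / 1-mismatch / 2-mismatch / bulge geometry. Fits with R² ≤ 0 are excluded.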
# [1] = auxiliary factor: 500 nM mouse GTSF1
# [2] = auxiliary factor: none (no GTSF1)
Sequence,pre-steady-state target cleavage rate [1],pre-steady-state target cleavage rate [2]
UCCAUCUACAGCUUGCAUAGUAUUUAGUUA,0.731 ± 0.031,0.0538 ± 0.0076
UCCUGCUACAACUUGCAUAGUAUUUAGUUA,0.679 ± 0.044,0.0522 ± 0.0072
UCGAGCUAGAGCUUGCAUAGUAUUUAGUUA,0.962 ± 0.051,0.0483 ± 0.0092
UCCUGGAUCAGCUUGCAUUGUUUUUAGUUA,0.0337 ± 0.0067,0.00759 ± 0.0022
UGGACCUACAGACUUGCAUAGUAUUUAGUUA,1.13 ± 0.1,0.0446 ± 0.0075
UCCUGCAACAGCUUGCAUUGUAUUUAGUUA,0.964 ± 0.068,0.0397 ± 0.01
UCGACGCUACAGCUUGCAUAGUAUUUAGUUA,1.27 ± 0.063,0.094 ± 0.022
UGGUCCUACAGCUUGCAUAGUAUUUAGUUA,1.16 ± 0.052,0.0862 ± 0.015
UGGUCCUACUGCUUGCAUAGUAUUUAGUUA,1.22 ± 0.05,0.0687 ± 0.01
UCCUGCUACUGCUUGCUUAGUAUUUAGUUA,0.49 ± 0.039,0.0208 ± 0.003
AGGACCUACAGCUUGCAUAGUAGUUUAGUUA,0.47 ± 0.036,0.0209 ± 0.006
AGGAGCUACAGCAUGCAUAGUAUUUAGUUA,1.37 ± 0.058,0.0574 ± 0.01
UCCUGGAUCAGCAUGCAUAGUAUUUAGAUA,0.375 ± 0.034,0.00494 ± 0.0022
UCCACCUACAGCUUGCUUAGUUUUUAGUUA,0.175 ± 0.017,0.0103 ± 0.002
UGGACCUACAGCUUGCAUAGUAUUUAGUUUA,1.56 ± 0.086,0.075 ± 0.014
UCCACCUACAGCUUGCAUAGAAUUUAGAUA,0.247 ± 0.037,0.00935 ± 0.0029
AGGACCUAGAGCUUGCAAAGUAUUUAGUUA,1.17 ± 0.054,0.0284 ± 0.0069
UCCUCCUACUGCUUGCAUAGUAUUUAGAUA,0.185 ± 0.024,0.0115 ± 0.002
UCCUGGUUCAGGUUGCAUAGUAUUUAGUUA,0.711 ± 0.051,0.0138 ± 0.0041
UCGACCUAGAGCUUGGAUAGUAUUUAGUUA,1.25 ± 0.042,0.0475 ± 0.0077
UCGACCAUGAGCUUGCAUAGUAUUUAGUAA,0.804 ± 0.049,0.0343 ± 0.0083

Sequence,pre-steady-state target cleavage rate [1],pre-steady-state target cleavage rate [2]
UCCUGGAUGUCCUUGCAUAGUAUUUAGUGUA,0.0232 ± 0.0073,0.00487 ± 0.0027
AGGACCUACAGCUUGCAUAGUUAAAUCAAA [g10:g30:cont:t1A],0.159 ± 0.046,
UCGACCUACUGCUUGCUUAGUAUUUAGUUA,1.52 ± 0.061,0.031 ± 0.0067
UCCUGGAUGUCGAUGCUUAGUAUUUUGUUA,< 0.0001,
UGGACCUACCAGCUUGCAUAGUAUUUAGUUA,1.25 ± 0.1,0.0599 ± 0.013
AGGACACUACAGCUUGCAUAGUAUUUAGUUA,1.13 ± 0.083,0.0749 ± 0.011
UCGACCUACAGCUUGCAUAGUAUUUAGUAA,1.15 ± 0.061,0.0683 ± 0.014
UCGACCUACAGCUUAGCAUAGUAUUUAGUUA,1.59 ± 0.058,0.0251 ± 0.0054
UCCUGCUACAGCUUGCAUAGUCAUUUAGUUA,0.0744 ± 0.02,0.00362 ± 0.0031
UCCUGGUCCAGCUUGCAUAGUAUUUAGUUA,0.717 ± 0.055,0.0383 ± 0.0079
AGGACCUACAGUUGCAUAGUAUUUAGUUA,0.988 ± 0.07,0.0102 ± 0.0034
UCGACCUACAGCUCGCAUAGUAUUUAGUUA,1.55 ± 0.04,0.0682 ± 0.013
UCCUGCAUGAGCUUGCAUAGUAUUUAGUUA,0.92 ± 0.051,0.0506 ± 0.01
UGGACCUUCUGCUUGCAUAGUAUUUAGUUA,1.3 ± 0.066,0.0534 ± 0.0096
UCCACCUACAGCUUGCAAAGUAUAUAGUUA,0.468 ± 0.045,0.0135 ± 0.0031
UCCACCUAGAGCUUGCAUAGUAUUUAGUUA,0.593 ± 0.06,0.0282 ± 0.0051
UCCUGCUACAGCUUGCUUAGUAUUUUCAAA,0.11 ± 0.028,
UCCUCCUAUCAGCUUGCAUAGUAUUUAGUUA,1.49 ± 0.072,0.0492 ± 0.011
UCCUGGAUGUCCUUGCAGAGUAUUUAGUUA,,0.00314 ± 0.002
UCCUGGAUGAGCUUGCAUAGUGUUUAGUUA,0.708 ± 0.06,0.0494 ± 0.01
UCCUGGAUGUCCUUACAUAGUAUUUAGUUA,0.0237 ± 0.0056,0.0041 ± 0.0017

Sequence,pre-steady-state target cleavage rate [1],pre-steady-state target cleavage rate [2]
UCCUGCAUACAGCUUGCAUAGUAUUUAGUUA,1.63 ± 0.12,0.0686 ± 0.013
UCCUGGAACAGCUUGCAUAGUAUUUGGUUA,0.781 ± 0.041,0.0538 ± 0.011
UCCUGCUACAGGUUGCAUAGUAUUUAGUUA,1.03 ± 0.037,0.0257 ± 0.0052
UGGACCUAUCAGCUUGCAUAGUAUUUAGUUA,1.48 ± 0.086,0.074 ± 0.016
UCCUGCUACUCGUUGCAUAGUAUUUACAAA,0.0303 ± 0.0091,
UCCUGGAUCCGCUUGCAUAGUAUUUAGUUA,0.927 ± 0.053,0.031 ± 0.0075
UCCUGGUACAGCUUGCAUAGUUAUUAGUAA,0.0627 ± 0.017,0.00413 ± 0.0036
UGGACCUACAGCUUCGCAUAGUAUUUAGUUA,1.43 ± 0.1,0.0229 ± 0.0062
UCCUGCUACAGCUUGCUUAGUAUUUAGUAA,0.279 ± 0.023,0.0083 ± 0.002
AGGACCUACAGCUUGCAUGAGUAUUUAGUUA,0.194 ± 0.068,
UCCUGCUAACAGCUUGCAUAGUAUUUAGUUA,0.617 ± 0.052,0.0487 ± 0.0083
AGGUCCUACAGCUUGCAUAGUAUUUAGAAA,0.285 ± 0.045,0.0132 ± 0.0048
UCCUGCUCAGCUUGCAUAGUAUUUAGUUA,1.09 ± 0.043,0.0636 ± 0.013
UCGACCUACAGCUUGCAUAGUAUUAAGAUA,0.248 ± 0.029,0.00627 ± 0.0027
UGGUGGUACAGCUUGCAUAGUAUUUAGUUA,1.3 ± 0.046,0.0711 ± 0.012
UGCUGCUACAGCUUGCAUAGUAUUUAGUUA,1.55 ± 0.058,0.0595 ± 0.011
UGGACCUUACAGCUUGCAUAGUAUUUAGUUA,1.58 ± 0.095,0.0853 ± 0.016
UCCUGGUACAGCUACCAUAGUAUUUAGUUA,0.366 ± 0.05,
AGGACCAACAGCAUGCAUAGUAUUUAGUUA,1.39 ± 0.048,0.0703 ± 0.016
UCCUCCUACUGCUUGGAUAGUAUUUAGUUA,1.21 ± 0.04,0.0517 ± 0.0073
